The text below walks through data of PubChem BioAssay.

Structures are written as SMILES. Active and inactive are the calls of the source.

Experiment [1] is described as follows: optical density shifts of acrAB sulA E. coli – strain DRC41, OD650, 48 h, E. coli filamentation inducer project, primary screen (AID 1152).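 Further: E. coli MC1000 strain DRC41 lacking acrAB efflux pump and sulA.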 The conditions noted are these: higher = more signal, called active from +8 up or from −8 down.
A short description of experiment [2]: probe aLefty1 binding on compound microarray – biochemical, small-molecule microarray, 635/667 nm fluorescence, primary screen (AID 1153).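 Further: score merges spot fluorescence with signal-to-noise ratio from the scanned slide images.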 The conditions noted are these: higher = more signal.
Experiment [3] can be described thus: plasmodial surface anion channel blockers, osmotic lysis – cell-based, P. falciparum Indochina, OD700, 1 h, primary screen (AID 1154). As to conditions: P. falciparum Indochina infected RBC osmotic lysis, higher = more signal, called active from +8 up or from −8 down.
Experiment [4] can be described thus: plasmodial surface anion channel blockers, osmotic lysis – cell-based, P. falciparum Indochina, OD700, 2 h, primary screen (AID 1155).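 Further: lysis reports solute entry through the parasite surface anion channel PSAC.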 The conditions noted are these: P. falciparum Indochina infected erythrocytes, higher = more signal, called active from +8 up or from −8 down.
Experiment [5] is described as follows: changes in parasitized red cell lysis, either direction – P. falciparum Indochina, OD700, 3 h, PSAC antagonist project, primary screen (AID 1156). The conditions noted are these: P. falciparum-infected erythrocytes, osmotic lysis, higher = more signal, called active from +8 up or from −8 down.
The nature of experiment [6]: plasmodial surface anion channel blockers, osmotic lysis – cell-based, P. falciparum Indochina, OD700, 18 h, primary screen (AID 1157). The conditions noted are these: P. falciparum Indochina infected erythrocytes, osmotic lysis OD700, 18 h; higher = more signal, called active from +8 up or from −8 down.
A short description of experiment [7]: S6 kinase pathway phospho-S6 level changes – cell-based, A549, cytoblot, luminescence, serum-stimulated, primary screen (AID 1158).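 Further: serum-stimulated A549 lung adenocarcinoma cells; signal is phosphorylated S6 detected by cytoblot immunostaining with HRP secondary.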 The conditions noted are these: 5 h, higher = more signal.
In experiment [8] the target is NADPH oxidase 2 (Homo sapiens) (UniProt P04839). Description: compounds shifting NOX2 Amplex Red fluorescence – cell-based, HEK293-NOX2, PMA-stimulated, NOX inhibitor project, primary screen (AID 1159). Further: test concentration not given here. As to conditions: 45 min, higher = more signal, called active from +8 up or from −8 down.
For experiment [9], the target named is NADPH oxidase 4 (Homo sapiens) (UniProt Q9NPH5). Description: compounds shifting NOX4 Amplex Red fluorescence – cell-based, HEK293-NOX4, tetracycline-induced, NOX inhibitor project, primary screen (AID 1160). The conditions noted are these: HEK293-NOX4, Amplex Red H2O2 fluorescence, 45 min; higher = more signal, called active from +8 up or from −8 down.
Experiment [10] concerns the target NADPH oxidase 5 (Homo sapiens) (UniProt Q96PH1). Put plainly: compounds shifting NOX5 Amplex Red fluorescence – cell-based, HEK293-NOX5, NOX inhibitor project, primary screen (AID 1161). As to conditions: HEK293-NOX5, ionomycin, 45 min, higher = more signal.
Experiment [11] is described as follows: compound effects on lung adenocarcinoma cell viability – A549, calcein-AM fluorescence, 48 h, basal, profiling panel (AID 1162). Further: test concentration not given here. As to conditions: higher = more signal.
A short description of experiment [12]: compound effects on differentiated 3T3-L1 adipocyte viability – cell-based, 3T3-L1 adipocytes, calcein-AM fluorescence, 48 h, basal, profiling panel (AID 1163). Further: test concentration not given here. The conditions noted are these: 3T3-L1 adipocytes viability, higher = more signal.
Experiment [13] can be described thus: compound effects on hepatocellular carcinoma cell viability – HepG2, calcein-AM fluorescence, 48 h, basal, profiling panel (AID 1164). Further: test concentration not given here. As to conditions: higher = more signal.
Experiment [14] in a line: compound effects on multiple myeloma cell viability – MM1S, calcein-AM fluorescence, 48 h, basal, profiling panel (AID 1165). Further: test concentration not given here. As to conditions: higher = more signal.
Experiment [15] is described as follows: calcein-AM signal in unstimulated myeloma cells – cell-based, calcein-AM fluorescence, 48 h, PK04 Diversity Set, profiling panel (AID 1166).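 Further: cells grown under basal conditions without added stimulus; test concentration not given here.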 The conditions noted are these: RPMI8226 myeloma viability, higher = more signal.
Experiment [16] is described as follows: JC-1 mitochondrial signal, unstimulated HepG2 cells – cell-based, JC-1 fluorescence, 24 h, 100 nL compound, profiling panel (AID 1167). Further: test concentration not given here. The conditions noted are these: HepG2 mitochondrial potential, higher = more signal.
A short description of experiment [17]: JC-1 mitochondrial signal, unstimulated adipocytes – cell-based, JC-1 fluorescence, 3T3-L1 adipocytes, 24 h, 100 nL compound, profiling panel (AID 1168). Further: test concentration not given here. The conditions noted are these: JC-1 mitochondrial fluorescence, higher = more signal, called active from +8 up or from −8 down.
Experiment [18] is described as follows: JC-1 mitochondrial signal, unstimulated myeloma cells – cell-based, JC-1 fluorescence, RPMI8226, 24 h, 100 nL compound, profiling panel (AID 1169). Further: test concentration not given here. As to conditions: JC-1 mitochondrial potential fluorescence, higher = more signal.
Experiment [19] in a line: JC-1 mitochondrial signal, unstimulated MM1S myeloma – cell-based, JC-1 fluorescence, 24 h, 100 nL compound, profiling panel (AID 1170). Further: test concentration not given here. As to conditions: MM1S mitochondrial potential, higher = more signal.
Experiment [20] in a line: resazurin metabolic signal in A549 cells – cell-based, resazurin fluorescence, 24 h, PK04 Diversity Set, profiling panel (AID 1171). Further: test concentration not given here. As to conditions: A549 viability, higher = more signal, called active from +8 up or from −8 down. In general terms: The colour change of resazurin is a common sign of viable cells or microbes.

Chain of NADPH oxidase 4 (Homo sapiens) (Q9NPH5 whole entry, looked up): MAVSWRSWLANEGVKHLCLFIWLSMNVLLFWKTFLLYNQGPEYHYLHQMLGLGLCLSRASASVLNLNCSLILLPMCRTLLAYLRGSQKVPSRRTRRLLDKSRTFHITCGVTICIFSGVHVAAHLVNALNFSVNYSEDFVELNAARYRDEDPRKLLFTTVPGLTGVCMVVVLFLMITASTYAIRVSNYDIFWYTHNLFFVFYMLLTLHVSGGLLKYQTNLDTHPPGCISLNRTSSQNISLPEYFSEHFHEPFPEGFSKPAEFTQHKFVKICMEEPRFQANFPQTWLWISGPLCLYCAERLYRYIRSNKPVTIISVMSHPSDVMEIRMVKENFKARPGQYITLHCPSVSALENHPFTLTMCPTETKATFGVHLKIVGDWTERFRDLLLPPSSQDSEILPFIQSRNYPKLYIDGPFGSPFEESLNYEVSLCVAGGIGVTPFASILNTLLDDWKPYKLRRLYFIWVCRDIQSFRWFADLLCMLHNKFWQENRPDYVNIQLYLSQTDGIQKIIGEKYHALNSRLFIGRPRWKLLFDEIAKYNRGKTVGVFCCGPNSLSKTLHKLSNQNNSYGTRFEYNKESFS
Chain of NADPH oxidase 2 (Homo sapiens) (P04839 whole entry, looked up): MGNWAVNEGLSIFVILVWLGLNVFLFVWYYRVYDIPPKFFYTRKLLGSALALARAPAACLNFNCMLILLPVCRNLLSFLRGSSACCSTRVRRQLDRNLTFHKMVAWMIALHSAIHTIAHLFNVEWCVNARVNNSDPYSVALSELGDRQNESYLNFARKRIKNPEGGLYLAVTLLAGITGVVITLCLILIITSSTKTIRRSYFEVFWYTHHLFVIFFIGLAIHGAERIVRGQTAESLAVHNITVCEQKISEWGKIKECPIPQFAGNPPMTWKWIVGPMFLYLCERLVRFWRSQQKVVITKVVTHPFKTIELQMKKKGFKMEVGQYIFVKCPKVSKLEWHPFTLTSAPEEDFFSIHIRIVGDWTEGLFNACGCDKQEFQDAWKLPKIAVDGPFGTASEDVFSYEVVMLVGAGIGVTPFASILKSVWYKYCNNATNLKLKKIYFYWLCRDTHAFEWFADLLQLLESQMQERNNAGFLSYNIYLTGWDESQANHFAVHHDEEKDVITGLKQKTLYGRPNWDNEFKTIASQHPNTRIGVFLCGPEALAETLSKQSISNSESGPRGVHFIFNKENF
Chain of NADPH oxidase 5 (Homo sapiens) (Q96PH1 whole entry, looked up): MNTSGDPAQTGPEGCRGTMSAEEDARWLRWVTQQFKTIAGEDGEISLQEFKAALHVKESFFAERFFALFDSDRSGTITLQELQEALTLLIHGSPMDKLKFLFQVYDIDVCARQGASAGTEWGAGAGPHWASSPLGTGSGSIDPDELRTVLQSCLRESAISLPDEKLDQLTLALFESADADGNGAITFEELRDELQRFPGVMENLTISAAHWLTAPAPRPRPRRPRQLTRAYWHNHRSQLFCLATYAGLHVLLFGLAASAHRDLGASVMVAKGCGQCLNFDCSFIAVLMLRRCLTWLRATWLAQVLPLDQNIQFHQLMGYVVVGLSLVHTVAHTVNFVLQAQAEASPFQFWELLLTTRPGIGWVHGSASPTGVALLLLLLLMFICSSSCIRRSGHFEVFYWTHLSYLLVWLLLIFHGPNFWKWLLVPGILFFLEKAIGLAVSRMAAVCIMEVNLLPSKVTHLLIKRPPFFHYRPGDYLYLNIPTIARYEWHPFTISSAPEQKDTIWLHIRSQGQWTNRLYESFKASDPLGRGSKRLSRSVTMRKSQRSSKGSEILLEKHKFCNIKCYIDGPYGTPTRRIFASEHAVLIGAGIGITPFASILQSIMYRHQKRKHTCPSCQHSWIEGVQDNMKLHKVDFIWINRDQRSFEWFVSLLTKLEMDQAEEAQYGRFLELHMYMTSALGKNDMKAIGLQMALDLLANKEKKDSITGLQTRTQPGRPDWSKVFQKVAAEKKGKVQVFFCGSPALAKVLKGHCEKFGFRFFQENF

Consider `CC(C)c1ccc(NN2C(C(O)c3ccco3)C=CC3C(=O)N(c4ccccc4)C(=O)C32)cc1` (stereo not given), for which the z-score in experiment [1] was -0.302 (inactive); in [3] it was 6.96 (inactive); in [4], 1.93 (inactive); in experiment [5], 0.626 (inactive); in experiment [6] it was 1.29 (inactive); in [7], -0.694. Besides, the z-score in experiment [8] is -1.67 (inactive); in [9] it was -1.95 (inactive); in [10], -1.88; in [11], 0.983; in [12], -1.49; in experiment [13], 0.842. In addition, the z-score in [14] was -0.155; in [15], -0.166; in [16] it was -1.14; in experiment [17], -0.473 (inactive); in experiment [18], 0.473; in [19], -0.921. Moreover, in experiment [20], the z-score is -0.635 (inactive). In experiment [2], this compound displayed a composite z-score of 0.409.
Consider `CCCC[C@@H]1C[C@H]1[C@@H](NC(=O)c1ccccc1)c1ccc(Cl)cc1`, for which the z-score in experiment [1] is -2.41 (inactive); in [3] it was 1.72 (inactive); in experiment [4], 0.589 (inactive); in experiment [5], -0.573 (inactive); in experiment [6] it was 0.839 (inactive); in experiment [7], -0.584. In addition, the z-score is -0.093 (inactive) in experiment [8]; -0.505 (inactive) in [9]; 1.86 in experiment [10]; -1.35 in [11]; -0.847 in experiment [12]; -1.17 in experiment [13]. In addition, the z-score in experiment [14] is -1.23; in experiment [15] it was -1.45; in [16] it was 0.229; in [17], -1.6 (inactive); in experiment [18], -0.852; in experiment [19], -1.19. Further, the z-score in experiment [20] is 2.09 (inactive). In [2], this compound displayed a composite z-score of 0.233.
On to `COC(=O)C(CC#Cc1ccc2c(c1)[C@]1(C(=O)N2)[C@H](C(=O)O)[C@H]2C(=O)O[C@H](c3ccccc3)[C@H](c3ccccc3)N2[C@@H]1c1ccccc1OCCO)C(=O)OC`, for which the z-score was -1.21 (inactive) in experiment [1]; 4.19 (inactive) in [3]; 0.487 (inactive) in [4]; -5.95 (inactive) in [5]; -0.008 (inactive) in [6]; 0.029 in experiment [7]. Moreover, the z-score in experiment [8] is 1.37 (inactive); in experiment [9], -1.33 (inactive); in experiment [10], 1.19; in experiment [11], -0.045; in experiment [12] it was -0.182; in experiment [13], -0.219. Also, the z-score in [14] was -3.26; in [15] it was -4.09; in [16] it was -2.93; in [17], -0.236 (inactive); in [18] it was -0.441; in [19], -1.98. Also, in experiment [20], the z-score is -0.327 (inactive). In addition, the composite z-score in experiment [2] turned out to be 0.658.
Regarding `CC(C)(C)OC(=O)CC[C@@]1(C(=O)O)N=C(c2ccc(OCCCO)cc2)O[C@@H]1c1ccccc1`, the z-score in experiment [1] is 0.0442 (inactive); in experiment [3], 6.52 (inactive); in [4] it was 0.0947 (inactive); in experiment [5] it was -0.819 (inactive); in experiment [6], 0.0734 (inactive); in experiment [7], -0.407. Also, the z-score in experiment [8] was 0.104 (inactive); in experiment [9], 1.27 (inactive); in experiment [10], 0.548; in [11] it was -0.662; in experiment [12], -0.982; in experiment [13], -0.289. The z-score in experiment [14] is -0.764; in [15], 0.335; in experiment [16] it was -0.602; in [17], -0.445 (inactive); in experiment [18], 0.855; in experiment [19], -0.939. Also, the z-score in [20] was 0.477 (inactive). Moreover, in experiment [2], the composite z-score amounted to 0.284.
In the case of `C=CCOC(=O)[C@@H]1[C@H]2C(=O)O[C@H](c3ccccc3)[C@H](c3ccccc3)N2[C@H](c2ccc(OCCOC(=O)[C@H]3C[C@H]4C(=O)N[C@@H](CCCC[N+](C)(C)C)C(=O)N4[C@H]3c3ccc(O)cc3)cc2)[C@@]12C(=O)Nc1ccc(I)cc12`, the z-score in experiment [1] was -0.451 (inactive); in experiment [3], 2.42 (inactive); in [4] it was 1.57 (inactive); in [5] it was 0.511 (inactive); in [6], 0.792 (inactive); in experiment [7], -0.281. The z-score is 1.4 (inactive) in experiment [8]; 1.06 (inactive) in experiment [9]; 1.24 in [10]; -0.105 in experiment [11]; -1.19 in [12]; -0.591 in [13]. In addition, the z-score in [14] is -0.477; in [15] it was -0.362; in experiment [16], -2.03; in [17], 0.178 (inactive); in experiment [18], -0.275; in experiment [19], -1.13. Also, the z-score in [20] was -0.173 (inactive). In addition, the composite z-score in [2] came to 0.113.
